DAX1 inh-1: DAX1 (NR0B1) inhibitors, primary screen, cell-based, HEK293, Gal4-DAX1, luciferase luminescence; Nuclear receptor subfamily 0 group B member 1 (Homo sapiens), P51843; HEK293 Gal4-DAX1 luciferase reporter; inhibition, % at 6.75 µM; hit rate 0.99% among 340,000; AID 504766, 2011;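 active means inhibition above the mean over all tested compounds plus 3 SD, cut at about 4.2% in these data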;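 further: inhibition shows as a rise in luminescence from relieved DAX1 repression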
hcDAF12 agonist: H. contortus DAF-12 nuclear receptor activators, primary screen, cell-based, luminescence, HEK293, lit1-tk-luc reporter; HEK293 hcDAF-12 lit1-tk-luc reporter; 0% DMSO, 100% Δ7-dafachronic acid; activation, % at 6.8 µM; hit rate 1.4% among 370,000;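 active means activation above the mean of all tested compounds plus 3 SD, cut at about 5.5% in these data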
DAX1 inh-2: DAX1 (NR0B1) inhibitors on StAR promoter, primary screen, cell-based, luminescence, SF-1 (NR5A1), full-length DAX-1; hit rate 1.1% among 370,000; HEK293T StAR-luciferase reporter, SF-1/DAX-1 repression relief; AID 652010, 2013; inhibition, % at 6.8 µM;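 active means inhibition above the mean over all tested compounds plus 3 SD, cut at about 3.6% in these data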;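 further: higher inhibition means more luminescence from relief of DAX-1 repression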
hgDAF12 agonist: H. glycines DAF-12 receptor agonists, primary screen, cell-based, luminescence, HEK293, GAL4 fusion, UAS-luciferase. AID 687014, 2013. hit rate 1.8% among 370,000. activation, % at 6.8 µM. HEK293 GAL4-hgDAF12 UAS-luciferase reporter, agonist luminescence; normalized to butyrate control. Nuclear hormone receptor DAF-12 (Heterodera glycines), GAL4 fusion;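 active means activation above a cutoff set at the mean of all screened compounds plus 3 SD, cut at about 10% in these data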
ssDAF12 agonist: S. stercoralis DAF-12 nuclear receptor activators, primary screen, cell-based, luminescence, HEK293, GRIP1 co-expression, lit1-tk-luc; Nuclear hormone receptor DAF-12 (Strongyloides stercoralis); HEK293 ssDAF-12/GRIP1 lit1-tk-luc reporter; % of 3 µM dafachronic acid response; activation, % at 6.8 µM; hit rate 1% among 370,000; AID 652126, 2013;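 active means activation above the mean over all tested compounds plus 3 SD, cut at about 0.9% in these data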
hgDAF12 ag: H. glycines DAF-12 receptor agonists, confirmation, cell-based, luminescence, HEK293, GAL4-LBD fusion. HEK293 GAL4-hgDAF12 luciferase reporter, agonist mode; percent of butyrate response. AID 743050, 2013. activation, % at 6.8 µM. hit rate 80% among 3,300. shares compounds with hgDAF12 agonist;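 active means mean activation over triplicate wells above the hit cutoff derived from the earlier primary screen, cut at about 11% in these data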
LXRb DAF12 ctr: LXR agonists, Gal4 luciferase reporter, confirmation, counter-screen for hgDAF-12 agonist project, cell-based, luminescence, HEK293, H. glycines campaign; AID 743051, 2013; 3,300 tested, under 10 active; 24 h; activation, % at 6.8 µM; shares compounds with hgDAF12 agonist;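 active means mean activation of the triplicate above a set limit carried over from the primary screen, none filed active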
Target sequence (P55055 whole entry, looked up, the tested form may be a part): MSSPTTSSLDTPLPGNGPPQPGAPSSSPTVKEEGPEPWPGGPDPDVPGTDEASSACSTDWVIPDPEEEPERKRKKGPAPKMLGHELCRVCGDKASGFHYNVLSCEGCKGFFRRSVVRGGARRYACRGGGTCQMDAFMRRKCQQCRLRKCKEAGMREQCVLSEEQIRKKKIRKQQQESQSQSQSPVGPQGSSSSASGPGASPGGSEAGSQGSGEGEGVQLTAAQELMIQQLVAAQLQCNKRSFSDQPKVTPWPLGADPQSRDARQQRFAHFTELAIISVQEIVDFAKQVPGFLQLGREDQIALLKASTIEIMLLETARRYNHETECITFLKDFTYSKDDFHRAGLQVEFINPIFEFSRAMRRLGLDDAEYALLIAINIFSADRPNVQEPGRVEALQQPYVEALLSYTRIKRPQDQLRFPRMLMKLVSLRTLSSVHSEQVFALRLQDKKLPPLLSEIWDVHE
Large screens that a line does not name were inactive (follow-up assays come after a bar, where shown). Shown are actives, neighbours in structure and some others; about 4.1% of the full set was active somewhere.

Cc1[nH]c2ccccc2c1C(=O)C(=O)NCc1nnnn1-c1ccc(F)c(F)c1	none
CSc1nc2ccc(NC(=O)C3=NN(c4ccccc4)C(=O)CC3)cc2s1	none
CC(c1ccc(NC(=O)OC(C)(C)C)cc1)c1cn(C)c2ccccc12 (centres undefined)	hcDAF12 agonist 5.7, hgDAF12 agonist 13.5 (no result: DAX1 inh-1) | hgDAF12 ag inactive | LXRb DAF12 ctr inactive
Cc1ccc(Nc2nc(-c3ccc(O)c(O)c3)cs2)nc1	none (no result: DAX1 inh-1)
c1c2c(cc3sc(N4CCOCC4)nc13)OCO2	hcDAF12 agonist 6.0, hgDAF12 agonist 15.6 | hgDAF12 ag 13.4 | LXRb DAF12 ctr inactive
CC(=O)c1ccc(N=Nc2ccc(N(C)C)cc2)cc1	hgDAF12 agonist 13, ssDAF12 agonist 1.0 | hgDAF12 ag 12 | LXRb DAF12 ctr inactive
COc1ccc(NC(=O)CSCC(=O)N(C)Cc2ccc3c(c2)OCCO3)cc1	none
CCOC(=O)N/N=C1\CCc2ccccc21	hgDAF12 agonist 14.9 | hgDAF12 ag inactive | LXRb DAF12 ctr inactive
Cc1cccc(C)c1NC(=O)CNC(=O)c1ccc(N2CCCC2=O)cc1	none
CC(C)(C)n1cnc2cc(NC(=O)c3ccc(Cl)cc3)ccc21	hgDAF12 agonist 14, ssDAF12 agonist 1.3 | hgDAF12 ag 19 | LXRb DAF12 ctr inactive
COC(=O)C1CN(CCO)CCS(=O)(=O)N1Cc1cn(Cc2ccccc2Br)nn1 (centres undefined)	none (no result: DAX1 inh-1)
Nc1c(C(=O)Nc2ccccc2)sc2nc(N3CCOCC3)c3c(c12)CCCC3	DAX1 inh-2 3.8, hgDAF12 agonist 15 | hgDAF12 ag inactive | LXRb DAF12 ctr inactive
CCOc1ccc(CN2CCN(C/C=C/c3ccc(OC)cc3)CC2CCO)cc1 (centres undefined)	none
COc1ccc(-c2cc(-c3nnc(SCC(=O)Nc4ccccc4-c4ccccc4)n3N)[nH]n2)cc1	none (no result: DAX1 inh-1)
COc1cccc(-c2cn3nc(C)c(C)nc3n2)c1	hgDAF12 agonist 15 | hgDAF12 ag 14 | LXRb DAF12 ctr inactive
Cc1c(C(=O)N2CCN(Cc3cccs3)CC2)oc2ccccc12	none
C(/C=C/c1ccccc1)=N/N1CCN(c2ccccc2)CC1	none
CCN(CC)c1ccc(NC(=O)c2ccccc2F)cc1	hcDAF12 agonist 5.6, hgDAF12 agonist 14 | hgDAF12 ag 21 | LXRb DAF12 ctr inactive
O=C(NCCc1cccc(F)c1)c1cc2ccccn2n1	hgDAF12 agonist 14 (no result: DAX1 inh-1) | hgDAF12 ag 12 | LXRb DAF12 ctr inactive
C(=C\c1nnc(-c2cccs2)o1)/c1ccccc1	DAX1 inh-2 3.7, hgDAF12 agonist 18.0 | hgDAF12 ag 15.7 | LXRb DAF12 ctr inactive
COc1ccc(C2NN=C(c3ccc(C)cc3)S2)cc1OC (centres undefined)	hgDAF12 agonist 18 | hgDAF12 ag 18 | LXRb DAF12 ctr inactive
CC1=C/C(=N\NC(=O)c2cccs2)CC(C)(C)C1	hgDAF12 agonist 17 | hgDAF12 ag inactive | LXRb DAF12 ctr inactive
c1ccc(-c2nc3ccccc3c3nc4ccccc4n23)cc1	none
Cc1ccc(C)c(NC(=S)NCCc2c[nH]c3ccccc23)c1	none
CN(C)CCCNc1oc(-c2cccc(Cl)c2)nc1C#N	none
CCc1ccc(-c2cc(C(=O)N/N=C/c3ccco3)[nH]n2)cc1	hgDAF12 agonist 14 | hgDAF12 ag inactive | LXRb DAF12 ctr inactive
Cc1occc1C(=O)N/N=C/c1cnn(C)c1C	hgDAF12 agonist 16 | hgDAF12 ag inactive | LXRb DAF12 ctr inactive
CC(C)(C)n1cnc2cc(NCc3ccc(Br)cc3)ccc21	DAX1 inh-1 4.2, hgDAF12 agonist 17 | hgDAF12 ag 13 | LXRb DAF12 ctr inactive
